# According to PubChem BioAssay (Tox21):
# Several values for one entry are separate records, joined by “and”; a condition that tells them apart may be missing. Equal values may be shown once. Records with an inconclusive call do not appear. Where a structure was tested more than once in an assay, its records may differ in their call. Activity calls are given as the source filed them. The call rests on the fitted dose curve; in most records, active means well fitted cell-killing curve with a large enough effect in the repeat runs; inconclusive means weak or mixed curves; inactive means no such curve, though single readings can be large or run the other way.
# Assay: qHTS assay to identify small molecule agonists of the peroxisome proliferator-activated receptor delta (PPARd) signaling pathway - cell viability counter screen (AID 743211); further: nearly all actives have a fitted effect of over 55% in size
# Conditions: PPARd-bla HEK293H viability, CellTiter-Glo luminescence, 17 h; series mostly up to 62.6 µM; activity change, negative = cytotoxicity: at the top concentration
# Source text: U.S. Tox21 Program National Center for Advancing Translational Sciences [NCATS] NIH Chemical Genomics Center [NCGC] U.S. Environmental Protection Agency [EPA] National Institutes of Environmental Health Sciences [NIEHS] National Toxicology Program [NTP] U.S. Food and Drug Administration [FDA] Tox21 Assay Overview: The peroxisome proliferator-activated receptors (PPARs) are lipid-activated transcription factors of the nuclear receptor superfamily with three distinct subtypes namely PPAR alpha, PPAR delta (PPARd) and PPAR gamma. All these subtypes heterodimerizes with Retinoid X receptor (RXR) and have different physiological functions. […] To identify the compounds that activate PPAR-delta signaling, GeneBLAzer PPAR delta UAS-bla HEK293H cell line (Invitrogen, Carlsbad, CA, USA) containing a beta-lactamase reporter gene under the control of an Upstream Activator Sequence (UAS) was used to screen the Tox21 compound library. The cytotoxicity of the Tox21 compound library against the PPARd-bla cell line was tested in parallel by measuring the cell viability using CellTiter-Glo assay (Promega, Madison, WI) in the same wells.
# Tox21 Assay Protocol Summary: PPARd-bla cells were dispensed at 3000 cells/6uL/well in 1536-well black wall/clear bottom plates using a Multidrop Combi (Thermo Fisher Scientific, Waltham, MA) dispenser. After the assay plates were incubated at 37 C and 5% CO2 for 5 h, 23 nL of compounds dissolved in DMSO, positive controls or DMSO only was transferred to the assay plate by a Pintool station (Kalypsys, San Diego, CA). The assay plates were incubated at 37C for 17 h. After 1 uL of LiveBLAzerTM B/G FRET substrate was added using a Bioraptr Flying Reagent Dispenser (FRD) workstation (Beckman Coulter, Indianapolis, IN, USA), the plates were incubated at room temperature for 2 h, and fluorescence intensity was measured by an Envision plate reader (PerkinElmer, Shelton, CT). For cell viability readout that measures cytotoxicity, 3 ul/well of CellTiter-Glo reagent was added into the assay plates using a Bioraptr FRD. After 30 min incubation at room temperature, the luminescence intensity in the plates was measured using a ViewLux plate reader (PerkinElmer).
# On the % scale 0 is the no-effect control and ±100 the full control effect; potency means the concentration at half of the fitted maximal effect.
Compound,"activity change, negative = cytotoxicity",Potency
COC(=O)c1cc(Oc2ccc(Cl)cc2Cl)ccc1[N+](=O)[O-],-0.393% (inactive),
COc1nc(C)nc(NC(=O)NS(=O)(=O)c2ccccc2Cl)n1,-3.46% (inactive),
CC(=O)[O-].CC(=O)[O-].[Co+2],1.66% (inactive),
CSC(C)(C)/C=N/O,2.77% (inactive),
CC(C)Br,0.354% (inactive),
C=CCBr,3.4% [at 81.1 µM] (inactive),
O=S1OCC2C(CO1)C1(Cl)C(Cl)=C(Cl)C2(Cl)C1(Cl)Cl (stereo not given),,24.5 µM (active)
CCNc1nc(NC(C)C(C)C)nc(SC)n1 (stereo not given),10.8% (inactive),
[C-]1=CC=CC1.[Cl][Zr+2][Cl].c1cc[cH-]c1,4.71% [at 81.1 µM] (inactive),
CC(Cc1ccc(O)cc1)NCC(O)c1cc(O)cc(O)c1 (stereo not given),-6.83% (inactive),
CNC(=O)O/N=C(\C)C(C)S(C)(=O)=O (stereo not given),4.26% [at 765 µM] (inactive),
CCCCC(CC)COC(=O)OOC(C)(C)C (stereo not given),5.77% (inactive),
CC(Cc1ccccc1)N(C)Cc1ccco1 (stereo not given),2.46% (inactive),
CCCCCCCCCCCCCCn1cc[n+](C)c1,,24.6 µM (active) and 21.6 µM (active) and inactive
COP(=O)(OC)Oc1ccc([N+](=O)[O-])cc1,-8.17% (inactive),
C1=CCC=C1,1.57% (inactive),
CC1CN1 (stereo not given),-0.186% (inactive),
[Cl][Hg][c]1ccccc1,,0.977 µM (active)
CCCN,-0.393% [at 81.1 µM] (inactive),
CC(=O)[O][Sn]([c]1ccccc1)([c]1ccccc1)[c]1ccccc1,,0.0977 µM (active)

Compound,"activity change, negative = cytotoxicity",Potency
Fc1ccc(C(OCCN2CCN(CCCc3ccccc3)CC2)c2ccc(F)cc2)cc1,,16.8 µM (active)
CC1CCCC1,1.05% (inactive),
CCCCN(CCCC)C(=S)S,0.234% (inactive),
C=CC(=O)[O][Sn]([CH2]CCC)([CH2]CCC)[CH2]CCC,,1.95 µM (active)
Oc1cc(Cl)cc(Cl)c1,-11.7% [at 81.1 µM] (inactive),
ClC1(Cl)C2(Cl)C3(Cl)C4(Cl)C(Cl)(Cl)C5(Cl)C3(Cl)C1(Cl)C5(Cl)C24Cl (stereo not given),0.444% (inactive),
O=S(=O)(O)F,0.792% [at 81.1 µM] (inactive),
COc1ccc(Cc2nccc3cc(OC)c(OC)cc23)cc1OC,-1.68% (inactive),
O=c1[nH]c(Cl)c(Cl)cc1Cl,-5.67% (inactive),
CCNS(=O)(=O)C(F)(F)C(F)(F)C(F)(F)C(F)(F)C(F)(F)C(F)(F)C(F)(F)C(F)(F)F,-14.8% (inactive),
CCC(C)Br (stereo not given),-16.5% [at 81.1 µM] (inactive),
CNC(=O)/C=C(\C)OP(=O)(OC)OC,3.84% (inactive),
C=Cc1cccc(CCl)c1,10.7% [at 81.1 µM] (inactive),
[O]=[Cr][O][Cr]=[O],-2.93% [at 81.1 µM] (inactive),
CCN(CC)Cc1nccn1-c1ccc([N+](=O)[O-])cc1C(=O)c1ccccc1Cl,-12.7% (inactive),
C=CC(=C)C,-9.77% (inactive),
Oc1cccc(Cl)c1Cl,2.48% [at 81.1 µM] (inactive),
CCCCn1cc[n+](C)c1.[Cl][Fe-]([Cl])([Cl])[Cl],-0.836% (inactive),
CC(C)C(Nc1ccc(C(F)(F)F)cc1Cl)C(=O)OC(C#N)c1cccc(Oc2ccccc2)c1 (stereo not given),-8.8% [at 81.1 µM] (inactive),
CN(C)CCc1c[nH]c2ccccc12,-8.27% [at 81.1 µM] (inactive),
